For 94 compounds, inhibition results are on record in PubChem BioAssay AID1578 (Sanford-Burnham Center for Chemical Genomics, 2009).

The campaign covered roughly 290,000 compounds. About 3,000 (1%) were called active. Many of the other results were omitted from the sample, so actives are more common in it than they were. Unmarked numbers belong to inactive results. No stated cut-off is given here; in the data, active means inhibition mostly above about 36% (no sharp cut-off); inactive means mostly below about 34%.

The assay in a line: inhibition of NOD1-driven NF-kB reporter – cell-based, luminescence, uHTS, primary screen (AID 1578).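 Further: HEK-293T reporter cells stimulated with the NOD1 agonist gamma-tri-DAP.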 Conditions: NOD1-driven NF-kB luciferase reporter cells, at 4 µM, active compounds read high.
In general, inhibition refers to the change of the read-out against control, counted positive when it falls. For `COc1ccc(C(=O)Nc2ccc(CN3CCCCC3)cc2)cc1`, the inhibition was -37.1%.

Consider `CCCCC(=O)Nc1cc(NC(=O)CC)ccc1Cl`, for which the inhibition was -13.8%.

Regarding `O/N=C\c1ccc(-c2ccccc2)o1`, the inhibition is 3.8%.

Turning to `O=C(C1=NN[C@@H]2C(=O)N(c3cccc(F)c3)C(=O)[C@H]12)c1ccc2ccccc2n1`, the inhibition is -47%.

Turning to `CC(C)(C)NC(=O)N1CCCN(c2ccc(C(F)(F)F)cn2)CC1`, the inhibition is -7.3%.

As for `COC(=O)[C@@]1(Cc2ccc(F)cc2)[C@@H]2[C@@H](CC(=O)[C@H]2CC(=O)C(=O)N(C)C)CN1C(=O)c1ccccc1`, the inhibition is -29.5%.

As for `COc1ccc(C(=O)CC(=O)Nc2ccc([N+](=O)[O-])cc2)cc1`, the inhibition was -14.5%.

Consider `CCOC(=O)C(=CNc1cc(C(F)(F)F)ccc1N1CCOCC1)C(=O)OCC`, for which the inhibition was 4%.

In the case of `O=C(Nc1ccccc1)C1COc2ccccc2O1` (centres undefined), the inhibition was -21.9%.

Take `COC(=O)c1ccc(/C(O)=C(\C#N)c2nc3ccccc3s2)cc1`: the inhibition is 29.2%.

As for `CNc1ccccc1C(=O)OC(C)C(=O)Nc1ccc(Cl)cn1` (centres undefined), the inhibition is 54.3% (active).

Take `CCOc1ccc(CCNC(=O)c2cc3sccc3n2CC)cc1OCC`: the inhibition was 49.7% (active).

Regarding `Cc1ccc(C(=O)N2CCN(c3ccccc3)CC2)cc1S(=O)(=O)N1CCCC1`, the inhibition was 3.9%.

Turning to `CCOc1cc(C(=O)NN2CCOCC2)cc(OCC)c1OCC`, the inhibition is -21.5%.

Turning to `C/C(=N\NC(=O)C1(C)CC1(Br)Br)c1cccc(NC(=O)c2ccc(C)o2)c1` (centres undefined), the inhibition was 89.8% (active).

For `Cc1cc(C)nc(NC(=O)/C=C/c2ccc(Cl)cc2Cl)c1`, the inhibition was -58%.

Regarding `Cc1nc([N+](=O)[O-])cn1CC(O)c1ccc(-c2ccccc2)cc1` (centres undefined), the inhibition was -8.6%.

With `Cc1nc([N+](=O)[O-])c(Br)n1CC(=O)c1ccc(Br)cc1`, the inhibition was 44.8%.

For the compound `CCN(CC)C(=O)CSc1nnc([C@H](Cc2c[nH]c3ccccc23)NC(=O)OC(C)(C)C)o1`, the inhibition is -14.8%.

For the compound `COc1ccc(C2C=C(Nc3ccccc3)C(=O)N2c2ccccc2)cc1OC` (centres undefined), the inhibition is 4.9%.

As to `Cc1cccc(Nc2ncnc3ccc(Br)cc23)c1`, the inhibition was 42.4%.

With `Fc1ccc2[nH]c3c(N4CCN(Cc5ccc6c(c5)OCO6)CC4)ncnc3c2c1`, the inhibition is 58.2% (active).

Take `O=C(N/N=C/c1ccc(-c2cccc(C(F)(F)F)c2)o1)c1ccccc1Br`: the inhibition is 13.2%.

Consider `COc1cc2cc(Br)cc(Br)c2nc1C`, for which the inhibition is 37.7%.

Take `CC(C)C[C@@H](N)c1nnc(SCC(=O)c2ccc(Cl)cc2)o1`: the inhibition was -21.8%.

For the compound `CCn1c(C)nc2cc(NC(=O)Nc3cccc(C(C)=O)c3)ccc21`, the inhibition is 27.9% (active).

For `Cc1ccccc1COC(=O)c1cc([N+](=O)[O-])ccc1N1CCOCC1`, the inhibition is -37.5%.

In the case of `CC(=O)c1cc2c(cc1NC(=O)CN1CCCCCCC1)OCO2`, the inhibition was -24.2%.

For `CCOC(=O)c1cnc2ccc(OC)cc2c1NCc1ccccc1`, the inhibition was 3.2%.

In the case of `CN(CCO)c1ccc(/C=N/Nc2nncc3ccccc23)cc1`, the inhibition was 57.1% (active).

With `COc1ccc(NC(=O)Nc2cnccn2)c(OC)c1`, the inhibition is -27.1%.

As for `CCC(=O)Nc1ccc(N2CCCCC2)cc1`, the inhibition is 0.2%.

As to `O=C(Nc1cccnc1)c1cc(-c2ccc(Br)cc2)nc2ccccc12`, the inhibition was -14.6%.

Regarding `Cc1cc(Br)c(NC(=O)CCl)c(Br)c1`, the inhibition is 42.9%.

In the case of `Cc1noc(-c2ccc(Cl)cc2)c1C(=O)O/N=C(\N)c1ccc(C(C)(C)C)cc1`, the inhibition was 84% (active).

With `COc1cccc(Nc2nc(N)nc(CCl)n2)c1`, the inhibition is -7.5%.

Take `Cc1cc(/C=C2/NC(=O)NC2=O)c(C)n1-c1ccccn1`: the inhibition was -34.5%.

As for `COC(=O)c1ccc(CN2C(=O)C(C)N(C(=O)c3c(F)cccc3F)c3ccccc32)cc1` (centres undefined), the inhibition is -2.1%.

Consider `O=S(=O)(c1cccs1)N1CN(Cc2ccc(F)cc2)c2nc3ccccc3nc21`, for which the inhibition is 6.3%.

For `COc1cc(/C=C(/C(=O)c2cccs2)c2nc3ccccc3[nH]2)cc(OC)c1O`, the inhibition was 98.8% (active).

Turning to `CNC(=O)NC(=O)Cn1cnc2sc(-c3ccccc3)cc2c1=O`, the inhibition was 0.3%.

For `COc1cc(/C=N/Nc2ccccn2)ccc1O`, the inhibition was 7.2%.

For `Cc1csc(N/N=C/c2ccccn2)n1`, the inhibition is 8.7%.

Regarding `O=c1c2ccccc2cnn1-c1ccc(Cl)nn1`, the inhibition is -19%.

Take `COc1cc2c(cc1OC)C(c1cc(Br)ccc1F)N(C(=O)CCl)CC2` (centres undefined): the inhibition was 37.2% (active).

In the case of `Cc1[nH]c(-c2ccc(F)cc2)cc1C(=O)N1CCN(c2ccccc2)CC1`, the inhibition was -4.4%.

Regarding `c1ccc(Cc2nnc3sc(C4COc5ccccc5O4)nn23)cc1` (centres undefined), the inhibition was 107% (active).

Turning to `CC1CN(Cc2nc3c(c(=O)[nH]c(=O)n3C)n2CCN2CCOCC2)CC(C)O1` (centres undefined), the inhibition was 7.3%.

As to `CN(Cc1ccccc1)c1ncnc2sccc12`, the inhibition was 32.5%.

With `CCOC(=O)c1c(CCl)nc2ccccc2c1C`, the inhibition was -9.2%.

Consider `CCCCNC(=S)N(C)/N=C/c1c(F)cccc1F`, for which the inhibition was -5.6%.

Consider `O=C(COC(=O)CCSc1ccccc1)Nc1ccc(F)cc1Cl`, for which the inhibition was -14%.

As for `CCN1CCN(Cc2ccc(NC(=O)c3ccc(C)c(NC(=O)c4ccc5n[nH]nc5c4)c3)cc2C(F)(F)F)CC1`, the inhibition is -1.3%.

In the case of `CCOC(=O)CSc1nc2c(sc(=S)n2Cc2ccco2)c(=O)n1-c1ccc(F)cc1`, the inhibition is 14.1%.

For `COc1ccc(N=Cc2cccc(C)c2O)cc1Cl`, the inhibition is -10%.

With `CCOc1ccc(C(Nc2cccnc2)c2cc(Cl)c3cccnc3c2O)cc1` (centres undefined), the inhibition is 67.5% (active).

For `O=C(c1ccc([N+](=O)[O-])cc1)N1CCSC1c1ccccc1` (centres undefined), the inhibition was -13.8%.

Consider `CCCC(=O)NC(C)c1nc2ccccc2n1CC` (centres undefined), for which the inhibition was -18.7%.

`CCOc1cccc(/C=N/NC(=S)Nc2ccccc2[N+](=O)[O-])c1O`: the inhibition is 34.3%.

On to `Cc1ccc(-c2noc(CCCC(=O)NCC3CCCO3)n2)cc1` (centres undefined), for which the inhibition is 8.8%.

Consider `Cc1ccc(-c2nc(=S)c3c(n2CCN2CCOCC2)CC(C)(C)OC3)cc1`, for which the inhibition is -25.9%.

As to `Cc1cccc(NC(=O)NCC2CCN(c3ccc(S(=O)(=O)N4CCOCC4)cc3)CC2)c1`, the inhibition was -10.9%.

Take `O=C(Nc1ccncc1)c1c(F)c(F)c(F)c(F)c1F`: the inhibition was 11%.

Consider `CN(C)S(=O)(=O)c1ccc(N2CCCC2)c(C(=O)Nc2ccccc2N2CCOCC2)c1`, for which the inhibition is -0.9%.

Regarding `Cc1c(C(C)C)c(=O)n(-c2ccc(S(=O)(=O)NCc3ccccc3)cc2)n1C`, the inhibition was 44.6% (active).

On to `COc1cccc(NC(=O)c2ccc(NC(=O)C(C)(C)C)cc2)c1`, for which the inhibition is -63%.

Turning to `COc1cc(NC(=O)CN2CCCCC2)c(C)cc1[N+](=O)[O-]`, the inhibition is -16.1%.

As to `Cc1cccc(Cc2cnc(NC(=O)c3ccc(C)o3)s2)c1`, the inhibition was -34.8%.

On to `COC(=O)Nc1ccc(C)c(NC(=O)OC)c1`, for which the inhibition was -7.3%.

Consider `CCC12CCCN3CCC4(C(=C(C(=O)OC)C1)Nc1ccccc14)C32` (centres undefined), for which the inhibition was -7.2%.

In the case of `Cc1ccc(-c2cc(NC(=O)CCl)n(-c3ccccc3)n2)cc1`, the inhibition is 16%.

Turning to `CCOC(=O)NC(=O)/C(C#N)=N\Nc1cccc(OC)c1`, the inhibition was -43%.

For the compound `Cc1ccc(CSC2=NCCN2S(=O)(=O)c2ccccc2)cc1`, the inhibition was -6%.

In the case of `CC1(C)CC(=O)C2=C(C1)OC(N)=C(C#N)[C@@]21C(=O)N(CC(N)=O)c2ccccc21`, the inhibition was -14.4%.

`Cc1cc(C(=O)N/N=C/c2ccc([N+](=O)[O-])cc2)c2ccccc2n1`: the inhibition was 8.1%.

`COc1cc(OC)cc(OCC(O)Cn2cnc(-c3ccccc3)c2)c1` (centres undefined): the inhibition is -19.2%.

For the compound `CNc1cc(C)nc(N2CCOCC2)n1`, the inhibition was -5.2%.

In the case of `Oc1c(Br)cc(Br)cc1C=Nc1cccnc1`, the inhibition is 67.4% (active).

As to `O=C(NC(=S)Nc1cccc2cnccc12)c1ccccc1`, the inhibition was 80.9% (active).

Consider `Cc1ccc2oc(C(=O)N(CCO)Cc3ccccc3)c(C)c2c1`, for which the inhibition is -6.1%.

Turning to `COc1cccc(NC(=O)Nc2cccn(Cc3ccccc3)c2=O)c1`, the inhibition is -11%.

In the case of `CC(C)(C)C1=CC(=O)C(N2CCOCC2)=CC1=O`, the inhibition was 3.6%.

For `O=C(CCl)Nc1cccc(S(=O)(=O)NC2=NCCC2)c1`, the inhibition was 64.9% (active).

On to `CCOc1ccc(NC(=O)C2CCN(S(=O)(=O)c3ccc4c(c3)CC(C)N4C(C)=O)CC2)cc1` (centres undefined), for which the inhibition is -19.4%.

Consider `Cc1nc(NC(=O)c2ccccc2)sc1C`, for which the inhibition is -84.9%.

Turning to `CCN1C(=O)/C(=C/c2nc3ccccc3c(=O)[nH]2)c2ccccc21`, the inhibition is 21.1%.

Consider `CC(/C=C/c1ccccc1)=N\NC(=O)c1ccc(Br)cc1`, for which the inhibition was 43.7%.

On to `O=[N+]([O-])c1cccc(NC(=S)Nc2nc(-c3ccccc3Cl)cs2)c1`, for which the inhibition is 88.1% (active).

Regarding `Cc1ccc(C(=O)CC2(O)C(=O)N(C)c3ccccc32)s1` (centres undefined), the inhibition was -9.2%.

Regarding `CCOc1c(Br)ccc2c1sc1nc[nH]c(=O)c12`, the inhibition was 66.7% (active).

For the compound `CCOc1ccc(NC(=O)CC(NCc2ccccn2)C(=O)O)cc1` (centres undefined), the inhibition was -2.9%.

`CCOc1ccccc1NC(=O)C(C)CC` (centres undefined): the inhibition is -23.5%.

Turning to `CC(C)C(=O)NC(NC(=S)Nc1ccc(S(N)(=O)=O)cc1)C(Cl)(Cl)Cl` (centres undefined), the inhibition is -3.2%.

Regarding `Cc1cccnc1CN1CCN(C(=O)CCc2nnc(CCc3ccccc3)o2)CC1`, the inhibition is -55.3%.
